Reference: PubChem BioAssay (NCI)
The panel holds about 79,000 compounds, 15% with a hit somewhere; the sample as a whole holds those more often. Active and inactive are the calls of the source. Rule as the data show it: active = growth inhibition above about 70%; inactive = the rest.

Assay: NCI Yeast Anticancer Drug Screen. Data for the cln2 rad14 strain (AID 165);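 also: 0% = growth equal to vehicle treated cultures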
Settings: S. cerevisiae cln2 rad14 strain, at 50.0 µM, hits give high values
Method in brief: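 cln2 rad14 yeast strain; compound exposure; growth inhibition read vs vehicle controls.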

With O=C(O)c1c[n+]([O-])ccc1Cl as the compound, how does the growth inhibition read?
The growth inhibition was -42% (inactive).

Which growth inhibition does the source give for C[N+](C)(C)CC(=O)N/N=C/c1oc(-c2cccc([N+](=O)[O-])c2)c(-c2cccc([N+](=O)[O-])c2)c1[N+](=O)[O-] here?
Its growth inhibition is 16.3% (inactive).

Which growth inhibition does the source give for O=c1[nH]c(=O)n(C2OC(COP(=O)(O)OP(=O)(O)O)C(O)C2O)cc1F (stereo not given) here?
Its growth inhibition is -31.3% (inactive).

With O=c1[nH]c(=O)n(C2OC(CO)C(O)C2O)cc1OCc1ccccc1 (stereo not given) as the compound, how does the growth inhibition read?
Its growth inhibition is 4.75% (inactive).

For COc1ccc(C(=O)/C=c2/c(CC(=O)c3ccc(OC)cc3)nc3nnc(N)n23)cc1, which growth inhibition is on record?
Its growth inhibition is 21.9% (inactive).

With COc1cc([C@@H]2C3C(=O)c4ccccc4C3[C@@H](c3cc(OC)c(OC)c(OC)c3)C23Cc2ccccc2C3=O)cc(OC)c1OC (stereo not given in full) as the compound, how does the growth inhibition read?
The growth inhibition was 4.55% (inactive).

Which growth inhibition does the source give for Cn1c(=O)c2c(nc(CCNC(=O)c3ccccc3)n2C)n(C)c1=O here?
The growth inhibition was -27.4% (inactive).

Which growth inhibition does the source give for O=C(NC1CCCCC1)C1C2CC3OC(=O)C1C3C2 (stereo not given) here?
Its growth inhibition is -27.6% (inactive).

Which growth inhibition does the source give for COc1ccc(-c2cc(-c3ccccc3)nc(-c3cccc([N+](=O)[O-])c3)c2)cc1 here?
The growth inhibition was -3.75% (inactive).

With Cc1ccc(S(=O)(=O)CC(=O)c2ccc(Br)cc2)cc1 as the compound, how does the growth inhibition read?
Its growth inhibition is 4.9% (inactive).

With N[C@H](CCC(=O)NCP(=O)(O)O)C(=O)O as the compound, how does the growth inhibition read?
Its growth inhibition is -7.1% (inactive).

With NOCc1cc(Cl)sc1Cl as the compound, how does the growth inhibition read?
Its growth inhibition is 60% (inactive).

For CCN(CC)CCCCCOC(=O)c1ccccc1, which growth inhibition is on record?
Its growth inhibition is 40% (inactive).

For CC(=O)OC1CC(OC(C)=O)C(OC(C)=O)CC1OC(C)=O (stereo not given), which growth inhibition is on record?
The growth inhibition was -18.2% (inactive).

Which growth inhibition does the source give for CN1CCN(c2c3c(nc4ccccc24)CCCC3)CC1 here?
The growth inhibition was -40.2% (inactive).

For CC(C)(C)C(=O)CC(=O)C(F)(F)C(F)(F)C(F)(F)F.CC(C)(C)C(=O)CC(=O)C(F)(F)C(F)(F)C(F)(F)F.CC(C)(C)C(=O)CC(=O)C(F)(F)C(F)(F)C(F)(F)F.[Eu], which growth inhibition is on record?
Its growth inhibition is 39.5% (inactive).

For O=C1CC2CCC(C1)S2=O (stereo not given), which growth inhibition is on record?
The growth inhibition was 23% (inactive).

With N#CC1(N(O)C(=O)Nc2ccccc2)CCCCC1 as the compound, how does the growth inhibition read?
The growth inhibition was -7.05% (inactive).

For Nc1ccc2[nH]cc(CCC(=O)O)c2c1, which growth inhibition is on record?
Its growth inhibition is -11.6% (inactive).

Which growth inhibition does the source give for CC12CCc3ccccc3C1=NNC(=O)C2 (stereo not given) here?
Its growth inhibition is -6.45% (inactive).

With Cc1cccc(NC(=S)Nc2ccc(-c3ccc(NC(=S)Nc4cccc(C)c4)cc3)cc2)c1 as the compound, how does the growth inhibition read?
Its growth inhibition is 0.15% (inactive).

Which growth inhibition does the source give for CCC(CC(N)=O)C(C#N)(C#N)C(N)=O (stereo not given) here?
Its growth inhibition is -2.85% (inactive).

For O=C(O)/C=C/c1ccccc1Cl, which growth inhibition is on record?
The growth inhibition was -25.8% (inactive).

Which growth inhibition does the source give for OC(COc1cccc(C(F)(F)F)c1)CN1CCN(c2ccccc2)CC1 (stereo not given) here?
Its growth inhibition is 86.7% (active).

With COc1cc(/C=C2\C(=O)N(C(=O)c3ccc(NC(C)=O)cc3)N=C2C)ccc1O as the compound, how does the growth inhibition read?
Its growth inhibition is -40.4% (inactive).

Which growth inhibition does the source give for COC(=O)c1cc(CN(C)C)c(O)c(CN(C)C)c1 here?
The growth inhibition was -3.7% (inactive).

For CCOC(=O)c1c(N=P(c2ccccc2)(c2ccccc2)c2ccccc2)nnc(-c2ccccc2)c1-c1ccccc1, which growth inhibition is on record?
Its growth inhibition is 1.85% (inactive).

With Nc1cc2c(cc1/C=C1\CCNC1=O)OCO2 as the compound, how does the growth inhibition read?
Its growth inhibition is -6.6% (inactive).

With CC(C)CCCC(C)C1CCC2(C)C3=C(CCC12C)C1(C)CCC(=O)C(C)(C)C1CC3 (stereo not given) as the compound, how does the growth inhibition read?
Its growth inhibition is 44.5% (inactive).

For COc1ccc(C2CC(=O)N(CC(=O)O)C(=O)C2)cc1, which growth inhibition is on record?
The growth inhibition was -17% (inactive).

Which growth inhibition does the source give for CC(Cc1ccccc1)c1ccccc1 (stereo not given) here?
The growth inhibition was 3.35% (inactive).

Which growth inhibition does the source give for Cc1cc(=O)n(-c2ccccc2)c(=O)n1-c1nc2ccccc2[nH]1 here?
Its growth inhibition is 3.65% (inactive).

With c1ccc2cc(CNCCCCNCCCNCc3ccc4ccccc4c3)ccc2c1 as the compound, how does the growth inhibition read?
Its growth inhibition is 46.2% (inactive).

With CCCCCCCCCCCCCCCCCCCCCC(=O)O as the compound, how does the growth inhibition read?
The growth inhibition was -28.3% (inactive).

Which growth inhibition does the source give for [Cl][Pt+2][Cl].[NH-]CC1(C[NH-])CCC1 here?
The growth inhibition was 9% (inactive).

With COc1cc2c(c3oc(=O)cc(CCC(=O)O)c13)C1CC(=O)OC1O2 (stereo not given) as the compound, how does the growth inhibition read?
Its growth inhibition is 1% (inactive).

With CN=C(Nc1cccc(C(F)(F)F)c1)SCc1ccc(N=C=S)cc1 as the compound, how does the growth inhibition read?
Its growth inhibition is 10.2% (inactive).

With CCCCCCCCCCCO as the compound, how does the growth inhibition read?
The growth inhibition was -6.8% (inactive).

For O=c1cccc2c3ccccc3ccn12, which growth inhibition is on record?
Its growth inhibition is 12.3% (inactive).

For O=C(NCCCCCCCCNC(=O)c1cccc2ccccc12)c1cccc2ccccc12, which growth inhibition is on record?
Its growth inhibition is -9.25% (inactive).
